From PubChem BioAssay AID588590 (National Center for Advancing Translational Sciences (NCATS), 2011)
Screen size: about 390,000 compounds; about 4,000 (1%) were called active. Roughly 7% stayed inconclusive and do not appear here. For the sample, actives were picked, then their nearest neighbours and some compounds at random. A number with no mark means an inactive call. Calls follow the shape of the dose curve; as a rule, active = well fitted inhibition curve with a large enough effect; inconclusive = small, poorly fitted or top-dose-only effect, or another doubt; inactive = no such curve, though single readings can be large or run the other way.

target: DNA polymerase iota (Homo sapiens) (UniProt Q9UNA4); assay: qHTS for Inhibitors of Polymerase Iota; details: Pol iota fluorescent replication assay, 10 min; series mostly up to 115 µM; activity, negative = inhibition: at the top concentration
Sequence (Q9UNA4 whole entry, looked up): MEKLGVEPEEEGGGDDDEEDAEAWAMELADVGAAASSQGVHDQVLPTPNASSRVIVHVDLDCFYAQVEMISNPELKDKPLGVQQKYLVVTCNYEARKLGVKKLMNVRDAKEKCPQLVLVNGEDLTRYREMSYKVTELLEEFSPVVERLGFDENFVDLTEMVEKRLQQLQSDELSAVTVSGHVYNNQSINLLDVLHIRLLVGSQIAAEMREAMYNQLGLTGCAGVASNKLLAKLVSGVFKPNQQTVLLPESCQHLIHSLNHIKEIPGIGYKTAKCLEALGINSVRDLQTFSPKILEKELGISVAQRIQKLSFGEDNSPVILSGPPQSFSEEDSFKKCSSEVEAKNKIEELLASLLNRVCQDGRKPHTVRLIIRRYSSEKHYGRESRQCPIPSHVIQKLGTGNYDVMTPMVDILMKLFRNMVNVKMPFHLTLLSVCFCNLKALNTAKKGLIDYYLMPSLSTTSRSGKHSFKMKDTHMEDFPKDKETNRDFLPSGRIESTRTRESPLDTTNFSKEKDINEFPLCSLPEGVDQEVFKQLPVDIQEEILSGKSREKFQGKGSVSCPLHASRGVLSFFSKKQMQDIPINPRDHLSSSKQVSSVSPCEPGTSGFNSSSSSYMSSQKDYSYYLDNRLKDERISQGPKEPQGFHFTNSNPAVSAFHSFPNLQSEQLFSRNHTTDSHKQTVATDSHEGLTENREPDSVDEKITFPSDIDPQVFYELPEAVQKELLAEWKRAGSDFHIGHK
Outline: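 Fluorescent replication assay read twice, at 0 min and 10 min after adding 50 nM (final) substrate. Enzyme (10 nM) and compounds were first incubated 15 min at room temperature; enzyme-free buffer wells were negative controls.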
Potency is read from the fitted curve at half-maximal effect.

Row | Structure (SMILES) | activity, negative = inhibition [%] | Potency
1 | CC(=O)Nc1ccc(NC(=O)C2CCCN2S(=O)(=O)c2cccc(C(F)(F)F)c2)cc1 (configuration not stated) | 22.6 | –
2 | CN(C)CCNC(=O)c1ccc(Cl)c2cc3ccccc3nc12 | – | 89.1 µM (active)
3 | COc1ccc(C)cc1NC(=O)COCc1cc(-c2cccs2)on1 | -5.82 | –
4 | O=C(COc1ccc(/C=N/NC(=O)c2ccc(O)cc2)cc1)Nc1ccc([N+](=O)[O-])cc1 | – | 3.98 µM (active)
5 | CN(C)c1cccc2ccccc12 | 14.8 | –
6 | O=C(CCNC(=O)c1ccccc1)NN=Cc1ccc(Br)o1 | – | 35.5 µM (active)
7 | Cc1nn(-c2ccc(F)cc2)c(Cl)c1/C=C(/CCC(=O)O)c1nc2ccccc2s1 | 58 | –
8 | CCOc1ccc(CNC(=O)C2CCCN(S(=O)(=O)N(CC)c3ccc(OCC)cc3)C2)cc1 (configuration not stated) | -9.13 | –
9 | O=C(CN1C(=O)c2cccc3cccc(c23)C1=O)N1CCCCC1 | 27.2 | –
10 | CCc1nnc(SCc2c(F)cccc2Cl)c2cc3sccc3n12 | 9.66 | –
11 | CN(Cc1ccccc1)C(=O)c1cc2c(=O)n(C)c3ccccc3c2s1 | -0.232 | –
12 | COc1cc2nc(Cl)nc(NC3CC3)c2cc1OC | 17.8 | –
13 | Cc1cc(OC(C)C(=O)Nc2sc3c(c2C(N)=O)CCCC3)ccc1Cl (configuration not stated) | -7.08 | –
14 | Brc1nc2ncnc(NCc3ccco3)c2[nH]1 | -12.7 | –
15 | CC(=O)Nc1ccc(S(=O)(=O)Nc2ccc(-c3ccc4nnc(C)n4n3)cc2)cc1 | 59.5 | –
16 | Cc1ccc(-c2onc(C)c2C)cc1S(=O)(=O)Nc1ccccn1 | 4.7 | –
17 | CCCCC(=O)Nc1nnc(S(=O)(=O)N(C)Cc2ccco2)s1 | -11 | –
18 | Cc1ccc(S(=O)(=O)N(C)C)cc1NC(=O)C1Cc2ccccc2CN1C(=O)c1ccco1 (configuration not stated) | – | 22.4 µM (active)
19 | CCOC(=O)c1sc2nc(CSCC(=O)OCc3ccc(C(=O)OC)o3)[nH]c(=O)c2c1C | 23.8 | –
20 | COC(=O)C1=C(C)NC(=O)/C1=C/c1ccc(CNS(=O)(=O)c2ccc(C)cc2)o1 | 8.35 | –
21 | COc1ccc(C(=O)n2nc(-c3ccc(Cl)cc3)nc2N)cc1OC | 8.66 | –

Row | Structure (SMILES) | activity, negative = inhibition [%] | Potency
22 | CN1CCN(C(=O)Cn2c(C(F)(F)F)nc3ccccc32)CC1 | 68.1 | –
23 | O=C(c1cc2c(s1)CCC2)N1CCN(c2ccccc2)CC1 | – | 25.1 µM (active)
24 | CN(CC(=O)Nc1ccccc1F)S(=O)(=O)c1ccc2c(c1)c(=O)n(C)c(=O)n2C | -9.64 | –
25 | CC(C)c1ccc(NC(=O)Cn2nnc(C(=O)NCCc3ccccc3)c2N)cc1 | – | 79.4 µM (active)
26 | CC(=O)N(C1=C(Cl)C(=O)c2ccccc2C1=O)c1ccc(C(=O)O)cc1 | – | 3.16 µM (active)
27 | O=C(NC1CC(=O)N(c2ccc(Cl)cc2)C1)C1CCCC1 (configuration not stated) | 5.35 | –
28 | O=C(Cc1ccccn1)c1ccc(O)cc1O | -3.24 | –
29 | CCOc1ccc(N(CC)S(=O)(=O)N2CCCC(C(=O)NCc3ccc(Cl)cc3)C2)cc1 (configuration not stated) | 4.52 | –
30 | CC(=O)c1ccc(NC(=O)c2nc3nc(C)cc(C(F)F)n3n2)cc1 | -14.5 | –
31 | CN(CCC#N)c1ccc(C=O)cc1 | 1.08 | –
32 | Cc1nn(C)c2c1c(C(F)(F)F)cc(=O)n2C(C)C(=O)NCc1ccc(Cl)cc1 (configuration not stated) | -26.1 | –
33 | O=C1CCCc2cc(S(=O)(=O)N3CCCC(C(=O)NCc4ccccc4)C3)ccc2N1 (configuration not stated) | 4.68 | –
34 | C(=Nc1ccc(/C=C/c2ccnc3ccccc23)cc1)Nc1ccc(/C=C/c2ccnc3ccccc23)cc1 | 3.51 | –
35 | O=C(CCS(=O)(=O)c1ccc(Br)cc1)NCCc1ccc(Cl)cc1 | -25.8 | –
36 | COc1cccc(NC(=O)c2ccc3nc(CCc4ccccc4)oc3c2)c1 | 0.161 | –
37 | C=CCc1cccc(/C=N/NC(=O)COc2ccc(-n3cnnn3)cc2)c1O | 27.2 | –
38 | CC(C)(C)c1ccc(C(=O)NCC(c2ccco2)S(=O)(=O)c2ccc(F)cc2)cc1 (configuration not stated) | -3.42 | –
39 | CCN(CC)/[N+]([O-])=N/OCOC(=O)Cc1c(C)n(C(=O)c2ccc(Cl)cc2)c2ccc(OC)cc12 | 7.56 | –
40 | CCc1ccc(S(=O)(=O)c2nnn3c2nc(NCc2ccccc2OC)c2cc(Cl)ccc23)cc1 | 26.5 | –
41 | CC(=O)c1cc(-c2ccccc2)[nH]c1N1CCCC1 | 5.83 | –
42 | O=C(Cc1ccc([N+](=O)[O-])cc1)N/N=C/c1ccco1 | 111 | –

Row | Structure (SMILES) | activity, negative = inhibition [%] | Potency
43 | Cc1ccc(C(=O)NNc2ncnc3ccccc23)cc1 | -4.31 | –
44 | Cc1ccc(N(CC(=O)NCC(C)c2ccccc2)S(=O)(=O)N(C)C)cc1 (configuration not stated) | 18 | –
45 | Cc1ccc(NC(=O)CN2C(=O)C(c3ccc(F)cc3)=NC23CCCCCC3)c(C)c1 | – | 44.7 µM (active)
46 | C=CCc1c(C)nc2cc(-c3ccccc3)[nH]n2c1=O | 20.2 | –
47 | CC1CCN(S(=O)(=O)c2ccc3c(ccn3CCC(=O)NCc3ccc(N(C)C)cc3)c2)CC1 | -7.35 | –
48 | O=C(Nc1ccc(S(=O)(=O)Nc2nccs2)cc1)c1cc(-c2ccncc2)nc2ccccc12 | – | 11.2 µM (active)
49 | CCOC(=O)c1c(C)[nH]c2c1-c1ccccc1C(=O)C2=O | – | 1.41 µM (active)
50 | Oc1ccc(-c2nc3ccc(Cl)cn3c2Nc2ccc3c(c2)OCO3)cc1 | -2.69 | –
51 | CCCCCn1c(CCNC(=O)c2ccc(F)cc2)nc2ccccc21 | 17.1 | –
52 | O=C(Nc1ccc(C(=O)O)cc1)/C(=C\c1ccccc1)NC(=O)c1ccc(Br)cc1 | 17.3 | –
53 | CCCc1cc(-c2n[nH]c(=S)n2CC)c2ccccc2n1 | 3.81 | –
54 | O=S(=O)(NCc1ccccc1)c1ccc(S(=O)(=O)N2CCCC2)cc1 | 55.4 | –
55 | CCOC(=O)C1CCC(CN(Cc2ccc(OC)cc2)S(=O)(=O)c2ccc(F)c(C(=O)Nc3cc(C)ccc3C)c2)CC1 (configuration not stated) | -12.9 | –
56 | O=C(Nc1cccc(-c2nc3ccccc3o2)c1)c1cccc(Br)c1 | 7.05 | –
57 | CN(C(=N)N)c1ccc(/C=C2\C=Cc3ccccc32)cc1 | 4.23 | –
58 | O=C(CN1CCSc2ccccc21)N1CCN(c2ccccc2)CC1 | 5.88 | –
59 | CC(C)c1ccc(NS(=O)(=O)c2ccc3[nH]cc(C(=O)NC4CCCC4)c(=O)c3c2)cc1 | – | 79.4 µM (active)
60 | CC(C)N(C(=O)CSc1nnc(NC2CC2)s1)c1ccccc1 | 50.4 | –
61 | Cc1ccc(C)c(N2CCN(Cc3nnc(-c4ccccc4)o3)CC2)c1 | 20.8 | –
62 | CON(C)S(=O)(=O)c1ccc2c(c1)NC(=O)C1CCCN21 (configuration not stated) | – | 22.4 µM (active)
